Screening results: PubChem, National Center for Advancing Translational Sciences (NCATS)
An excerpt weighted towards active compounds, which were near 1.8% of everything screened.
JMJD2E inh = qHTS Assay for Inhibitors of Human Jumonji Domain Containing 2E (JMJD2E). AID 2147, 2009. JMJD2E catalytic domain, FDH-coupled NADH fluorescence (FDH is formaldehyde dehydrogenase). Potency, µM (highest dose often 57.1 µM), usual class: inhibitors. Lysine-specific demethylase 4E (Homo sapiens), B2RXH2. 1.6% of 230,000 active; active = well fitted inhibition curve with a large enough effect, not every such curve was filed as active; inconclusive = small, poorly fitted or top-dose-only effect, or another doubt; inactive = no such curve, though single readings can be large or run the other way; note: nearly all actives have a fitted effect of over 50% in size
Target sequence (B2RXH2 1-337 limits assumed): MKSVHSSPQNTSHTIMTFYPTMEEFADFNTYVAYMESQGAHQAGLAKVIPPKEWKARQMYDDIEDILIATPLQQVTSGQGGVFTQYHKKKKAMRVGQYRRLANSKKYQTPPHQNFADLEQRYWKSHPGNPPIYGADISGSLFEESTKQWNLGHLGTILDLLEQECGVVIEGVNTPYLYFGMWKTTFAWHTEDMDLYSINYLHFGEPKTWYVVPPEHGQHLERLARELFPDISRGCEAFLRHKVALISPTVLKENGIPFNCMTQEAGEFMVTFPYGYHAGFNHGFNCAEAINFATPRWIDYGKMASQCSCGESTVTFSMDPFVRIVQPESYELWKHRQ
HTT cytoprotect = qHTS Multiplex Assay to Identify Dual Action Probes in a Cell Model of Huntington: Cytoprotection (ATP); Potency, µM (titrated, usually from 56.4 µM), actives largely listed as activators; 0.14% of 230,000 active; PC12 HTT-Q103 induced, cytoprotection, ATP luminescence, 40 h; note: nearly all actives have a fitted effect of over 45% in size
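PC12 cells stably carrying ecdysone-inducible Htt exon 1 (Q103)–GFP were induced with 100 nM tebufenozide (final) alongside library compounds in a dose series. Cytoprotection was scored as retained ATP by ATPlite luminescence.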
L3MBTL1 inh = qHTS Assay for the Inhibitors of L3MBTL1 | Potency, µM (highest dose often 57.1 µM), most hits filed as inhibitors | 0.66% of 230,000 active | AID 485360, 2010 | AlphaScreen L3MBTL1–H3K9me1 peptide binding | Lethal(3)malignant brain tumor-like protein 1 (Homo sapiens), Q9Y468; note: nearly all actives have a fitted effect of over 60% in size
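Displacement of a biotinylated histone H3(1-15) peptide monomethylated at Lys9 (75 nM) from L3MBTL1 (50 nM) was measured by AlphaScreen after a 30 min room-temperature compound incubation; cefsulodin titration served as intraplate control.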
HTT aggregate = qHTS Multiplex Assay to Identify Dual Action Probes in a Cell Model of Huntington: Aggregate Formation (GFP); PC12 HttQ103-GFP aggregates, Acumen cytometry, 40 h; Potency, µM (highest dose often 46.1 µM), hits mostly inhibitors; 1.1% of 220,000 active; note: nearly all actives have a fitted effect of over 60% in size
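Aggregate formation scored by laser-scanning cytometer (488 excitation, 500–530 emission) in lysed PC12 cells expressing Q103-GFP after 100 nM tebufenozide induction; library tested in dose series, with ATPLite reagent added in the multiplex.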
Large screens that a line does not name were inactive; ! = repeats disagree. Unless noted, calls come from the whole dose curve; as a rule, active = well fitted curve in the direction sought with a large enough effect; inconclusive = small, poorly fitted or top-dose-only effect, or another doubt; inactive = no such curve, though single readings can be large; an effect the other way counts as inactive or inconclusive.

Cc1[nH]n(-c2ccccc2)c(=O)c1C=Nc1cccc2cccnc12	JMJD2E inh inconclusive, HTT aggregate inconclusive
Oc1ccc2c(c1)OC(c1ccc(O)c(O)c1)C(O)C2 (stereo not drawn)	JMJD2E inh 16µM (no result: HTT cytoprotect, L3MBTL1 inh, HTT aggregate)
COc1ccc2c(c1)[C@]1(C)CCC[C@](C)(CO)[C@@H]1CC2	none (no result: JMJD2E inh, L3MBTL1 inh, HTT aggregate)
Oc1ccc(/C=N/NC(=S)Nc2cccnc2)cc1O	JMJD2E inh 15.8µM, L3MBTL1 inh 11.2µM (no result: HTT cytoprotect)
Cc1occc(=O)c1O	JMJD2E inh 15.8µM
CC(=O)N[C@H](CS)C(=O)O	JMJD2E inh inconclusive (no result: L3MBTL1 inh, HTT aggregate)
CCC(c1nnnn1Cc1ccco1)N(CCc1ccccc1)Cc1cc2cc(C)ccc2[nH]c1=O (stereo not drawn)	JMJD2E inh inconclusive, HTT aggregate 28µM
Cc1ccccc1N=Cc1cc2c(cc1O)OC(N)=C(C#N)C2c1ccccc1 (stereo not drawn)	JMJD2E inh inconclusive, HTT aggregate inconclusive
CCOC(=O)COc1cc(-n2c(=S)[nH]c3cc(OC)c(OC)cc3c2=O)c(Cl)cc1Cl	L3MBTL1 inh 0.71µM
COc1ccc(OCC(O)Cn2c(=N)n(Cc3ccccc3)c3ccccc32)cc1 (stereo not drawn)	none
CCCCCCCCCCCCCCC/C=C\[C@H](O)[C@@H](NC(=O)CCCCCCCCCCCCC)OC (tested in a mixture with another compound)	none (no result: JMJD2E inh, L3MBTL1 inh, HTT aggregate)
N#Cc1c(N)sc(=S)c2c1CCCCC2	JMJD2E inh 22µM, L3MBTL1 inh inconclusive
CC1(OC(=O)CCc2ccccc2)C(=O)C=C2C=C3CCCN3C=C2C1=O (stereo not drawn)	JMJD2E inh 18µM (no result: L3MBTL1 inh)
O=C(CN1CCN(c2ccccc2O)CC1)NC(c1ccccc1)c1ccccc1	none
Clc1ccc(-n2ncc3c(N4CCCC4)ncnc32)cc1	JMJD2E inh inconclusive (no result: HTT cytoprotect)
Cc1ccc(-n2nc(C)c3c2OC(N)=C(C#N)C3c2ccc(C)o2)cc1 (stereo not drawn)	JMJD2E inh 25µM, L3MBTL1 inh inconclusive
COc1ccc(OC)c(Nc2cc(-c3ccccc3)nc(N)n2)c1	HTT aggregate 1.26µM (no result: L3MBTL1 inh)
CC(NC(=O)c1cccnc1)C(c1cccs1)N1CCN(c2ccccc2F)CC1 (stereo not drawn)	none (no result: L3MBTL1 inh)
CCOC(=O)COc1cc(N2C(=O)CSCC2=O)c(Cl)cc1Cl	none
CN(C)c1cc(Cl)c2nonc2c1N	L3MBTL1 inh 32µM
CC[n+]1ccccc1/C=C/Nc1ccccc1	JMJD2E inh 18µM
O=C(NC(Nc1nc2ccc([N+](=O)[O-])cc2s1)(C(F)(F)F)C(F)(F)F)c1ccccc1Cl	HTT aggregate 0.316µM
Cc1ccccc1OC1C=CC(c2ccccc2)OC1CO (stereo not drawn)	none (no result: JMJD2E inh, L3MBTL1 inh, HTT aggregate)
N#Cc1nc(-c2ccc(OCc3ccccc3)cc2)oc1NCCCn1ccnc1	JMJD2E inh inconclusive, L3MBTL1 inh inconclusive, HTT aggregate inconclusive
COc1ccccc1CNc1cc(-c2ccccc2C(F)(F)F)ncn1	none (no result: JMJD2E inh, L3MBTL1 inh, HTT aggregate)
C=CC[C@@H]1C=C[C@@H](O/N=C\[C@@H](OC)[C@H](C)/C=C\CC(=O)OC)[C@@H](CO)O1	none (no result: JMJD2E inh, L3MBTL1 inh, HTT aggregate)
O=S(=O)(Nc1cc(Sc2ncn[nH]2)c(O)c2ccccc12)c1ccccc1	JMJD2E inh 12.6µM, HTT aggregate 4.47µM (no result: L3MBTL1 inh)
O=C1NC(=Nc2ccccc2)S/C1=C\C=C\c1ccco1	L3MBTL1 inh 3.16µM
O=C(O)c1ccc2c(c1)C1C=CCC1C(c1cc3c(cc1Br)OCO3)N2 (stereo not drawn)	none
N#Cc1nc(-c2ccc(OCc3ccccc3)cc2)oc1NCc1cccnc1	JMJD2E inh inconclusive, HTT aggregate 13µM
CN1CCN(S(=O)(=O)c2ccc(Sc3nnnn3-c3ccccc3)c([N+](=O)[O-])c2)CC1	HTT aggregate 11µM
O=C(NC1C/C(=N/O)c2cc3c(cc21)OCO3)C(F)(F)F (stereo not drawn)	HTT cytoprotect 4µM, HTT aggregate inconclusive (no result: L3MBTL1 inh)
Cc1ccc(C)c(-n2nnnc2Sc2nnnn2-c2ccccc2)c1	HTT aggregate 20µM
Clc1ccc(Nc2ncnc3c2cnn3-c2ccccc2)cc1	JMJD2E inh inconclusive, HTT aggregate 3.5µM
CC1CC(C)CN(S(=O)(=O)c2ccc(C(=O)NCCCn3ccnc3)cc2)C1 (stereo not drawn)	HTT aggregate 7.94µM
O=C(Cc1ccc(Cl)cc1)Nc1ncc([N+](=O)[O-])s1	HTT aggregate inconclusive
O=Nc1c(-c2c(O)[nH]c3ccccc23)[nH]c2ccccc12	HTT cytoprotect 1.3µM! (no result: L3MBTL1 inh, HTT aggregate)
Cc1cccc(N=C2NC(=O)/C(=C/C=C/c3ccco3)S2)c1C	L3MBTL1 inh 7.94µM
CCC1CO1 (stereo not drawn)	none (no result: JMJD2E inh, L3MBTL1 inh, HTT aggregate)
CC(=O)c1ccc2c(c1)C1C=CCC1C(C(=O)O)N2 (stereo not drawn)	L3MBTL1 inh 1.26µM
CCc1ccc(/C=c2\s/c(=C\C(=O)C(C)(C)C)[nH]c2=O)cc1	JMJD2E inh inconclusive, HTT aggregate 14µM (no result: L3MBTL1 inh)
CCOc1ccc(OCC)c(NC(=O)c2ccc(CNc3c(N4CCOCC4)c(=O)c3=O)cc2)c1	HTT cytoprotect 3.16µM, HTT aggregate inconclusive
COc1ccc(C2CC(C(F)(F)F)n3nc(C(=O)N(C)Cc4cn(C)nc4C)c(Cl)c3N2)cc1 (stereo not drawn)	none
CC[C@H](C)C(=O)O[C@@H]1CCC=C2C=C[C@H](C)[C@@H](CC[C@H]3C[C@@H](O)CC(=O)O3)[C@H]21	none (no result: JMJD2E inh, L3MBTL1 inh, HTT aggregate)
O=S(Cc1ccc(Br)cc1)Cc1nnc(SCc2c(Cl)cccc2Cl)n1-c1ccccc1 (stereo not drawn)	HTT cytoprotect inconclusive, HTT aggregate 22µM
O=C(O)c1cc(S(=O)(=O)N2CCOCC2)ccc1N1CCOCC1	none (no result: L3MBTL1 inh)
CC(C)=CCC/C(C)=C/CO/N=C1/[C@H]2O[C@@H]2[C@@H](O)[C@H]2[C@H]1CCn1c(=O)n(Cc3cc4c(cc3Cl)OCO4)c(=O)n12	none (no result: JMJD2E inh, L3MBTL1 inh, HTT aggregate)
CC/C(=C/c1sc2ccccc2[n+]1CC)SC	none
CCN1C(=O)/C(=C2\SC(=S)N(CC3CCCO3)C2=O)c2ccccc21 (stereo not drawn)	none (no result: L3MBTL1 inh)
c1ccc(CC2CCN(c3nc4ccccc4n4nnnc34)CC2)cc1	JMJD2E inh inconclusive
COc1ccc(O[C@H]2C=C[C@@H](c3ccccc3)O[C@H]2COC(=O)CC/C(C)=N\O[C@@H](C)CN2CCCCc3nc(C)c(C)cc32)cc1	none (no result: JMJD2E inh, L3MBTL1 inh, HTT aggregate)
CC[n+]1c(/C=C(\C)SC)sc2ccccc21	none
COc1ccc(OC)c(C2Nc3c(Cl)ccc(C(=O)O)c3C3C=CCC32)c1 (stereo not drawn)	JMJD2E inh inconclusive
N#Cc1nc(-c2ccc(OCc3ccccc3Cl)cc2)oc1NCCCn1ccnc1	JMJD2E inh 3.2µM (no result: L3MBTL1 inh)
CN(C)C=Nc1ncc2c([nH]c3ccccc32)c1C#N	JMJD2E inh inconclusive, HTT aggregate 6.3µM
Cc1ccc(OCC(=O)N2CCN(C(=O)c3cccc(F)c3)CC2)cc1	none
COc1ccc(-n2nnnc2SCC(=O)c2ccc(O)c(O)c2)cc1	JMJD2E inh 11µM, L3MBTL1 inh inconclusive
